# Results from the supplement of paper PMC10849652.
# About 7,900 targets were measured; listed, in parts, are those with a hit and a random draw of the rest. About 0.6% of all pairs of compound and target were hits. Values without a mark were called inactive.
# What was measured:
# Test in all cases: log2 fold change, soluble protein after heating vs DMSO (PISA); higher = thermal stabilisation; K562 cells, 10 uM, 30 min; active = over 0.2 and 3.5 SD of the protein, either way, in both replicates (recomputed)
# [1] = biological target: AAGAB (UniProt Q6PD74)
# In short: (§1)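 K562 cells at 2×10^6 cells/mL were treated for 30 min with 10 μM compound, and aliquots were heated for 3 min over 48°C-58°C before pooling. Extraction used PBS with 0.5% NP-40 at 4°C, and soluble protein was the supernatant after 21,000xg for 90 min, measured by TMTpro 16plex LC-MS/MS with channel sums equalised. Thermal stability values, relative to control samples and from duplicates, are log2 fold changes.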
# [2] = biological target: AAK1 (UniProt A0A096LP25)
# In short: as §1
# [3] = biological target: AAK1 (UniProt Q2M2I8)
# In short: as §1
# AAGAB, sequence (Q6PD74 whole entry, looked up): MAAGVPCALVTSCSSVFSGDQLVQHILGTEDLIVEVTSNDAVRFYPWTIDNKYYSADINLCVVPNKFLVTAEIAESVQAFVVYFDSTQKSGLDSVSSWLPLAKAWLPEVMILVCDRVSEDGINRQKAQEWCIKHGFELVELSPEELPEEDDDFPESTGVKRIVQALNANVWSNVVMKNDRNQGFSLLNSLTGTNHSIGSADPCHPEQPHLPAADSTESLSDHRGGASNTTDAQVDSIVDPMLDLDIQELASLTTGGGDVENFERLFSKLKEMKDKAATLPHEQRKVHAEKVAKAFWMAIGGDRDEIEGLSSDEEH
# AAK1 (UniProt Q2M2I8), sequence (Q2M2I8 whole entry, looked up): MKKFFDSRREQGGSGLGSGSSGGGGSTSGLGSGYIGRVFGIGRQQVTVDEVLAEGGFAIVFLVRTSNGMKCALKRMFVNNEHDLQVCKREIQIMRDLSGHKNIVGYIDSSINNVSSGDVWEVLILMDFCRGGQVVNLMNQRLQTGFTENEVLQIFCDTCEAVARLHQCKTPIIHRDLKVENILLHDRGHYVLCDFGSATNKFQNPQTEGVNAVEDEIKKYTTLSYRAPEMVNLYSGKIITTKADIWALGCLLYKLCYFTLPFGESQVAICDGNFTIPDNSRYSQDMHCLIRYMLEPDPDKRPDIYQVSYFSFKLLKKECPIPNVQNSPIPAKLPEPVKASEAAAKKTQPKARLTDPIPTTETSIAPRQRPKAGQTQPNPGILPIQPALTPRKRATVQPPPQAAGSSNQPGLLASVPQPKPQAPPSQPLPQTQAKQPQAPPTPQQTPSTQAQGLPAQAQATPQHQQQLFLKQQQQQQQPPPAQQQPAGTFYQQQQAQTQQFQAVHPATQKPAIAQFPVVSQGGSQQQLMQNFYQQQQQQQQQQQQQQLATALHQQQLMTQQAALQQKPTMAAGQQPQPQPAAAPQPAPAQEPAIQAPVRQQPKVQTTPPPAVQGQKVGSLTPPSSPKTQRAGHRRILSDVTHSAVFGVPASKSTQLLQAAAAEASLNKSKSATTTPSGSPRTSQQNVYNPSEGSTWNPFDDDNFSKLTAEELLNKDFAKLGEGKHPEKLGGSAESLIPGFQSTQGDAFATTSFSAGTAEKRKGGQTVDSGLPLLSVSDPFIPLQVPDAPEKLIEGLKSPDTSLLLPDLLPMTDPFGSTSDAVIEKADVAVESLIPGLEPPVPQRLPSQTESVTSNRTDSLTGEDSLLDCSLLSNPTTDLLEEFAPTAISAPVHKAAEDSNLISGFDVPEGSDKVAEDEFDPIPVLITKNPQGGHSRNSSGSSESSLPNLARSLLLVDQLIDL
SMILES,log2 fold change [1],log2 fold change [2],log2 fold change [3]
CNCc1ccc(-c2[nH]c3cc(F)cc4c3c2CCNC4=O)cc1 [rucaparib],0.055,0.007,-0.013
Cc1ccc(-n2nc(C(C)(C)C)cc2NC(=O)Nc2ccc(OCCN3CCOCC3)c3ccccc23)cc1 [doramapimod],0.017,-0.013,-0.095
CC[C@H](C)[C@H](NC(=O)[C@H]([C@@H](C)CC)N(C)C(C)=O)C(=O)N[C@H](C(=O)N[C@@H](CC(C)C)C(=O)[C@@]1(C)CO1)[C@@H](C)O [epoxomicin],0.006,-0.098,0.031
CNC(=O)c1ccccc1Nc1nc(Nc2ccc(N3CCOCC3)cc2OC)ncc1Cl,0.112,0.333,0.281
C[C@@H]1COCCN1c1cc(C2(S(C)(=O)=O)CC2)nc(-c2cccc3[nH]ccc23)n1,-0.035,0.012,0.028
CC(C)(C)Cn1c(N)nc2ccc(-c3[nH]c(C(C)(C)C)nc3-c3ccc(F)cc3)nc21 [ralimetinib],0.065,-0.01,0.04
NCC(=O)Nc1ccc(-n2nc(C(F)(F)F)cc2-c2ccc3c(ccc4ccccc43)c2)cc1,-0.011,-0.085,0.045
CCN(CC)Cc1ccc2cc(COC(=O)Nc3ccc(C(=O)NO)cc3)ccc2c1 [givinostat],-0.004,0.056,0.042
O=C(CCCCCCNC(=O)c1cnc(N(c2ccccc2)c2ccccc2Cl)nc1)NO [citarinostat],0.024,-0.014,-0.015
CO[C@H]1C[C@@H]2CC[C@@H](C)[C@@](O)(O2)C(=O)C(=O)N2CCCC[C@H]2C(=O)O[C@H]([C@H](C)C[C@@H]2CC[C@H](n3cnnn3)[C@H](OC)C2)CC(=O)[C@H](C)/C=C(\C)[C@@H](O)[C@@H](OC)C(=O)[C@H](C)C[C@H](C)/C=C/C=C/C=C/1C [zotarolimus],-0.093,-0.095,-0.004
c1cc(OCCN2CCCCC2)cc(-c2n[nH]c3ccc(-c4nnc[nH]4)cc23)c1,-0.158,0.142,0.052
Cn1cc(-c2ccc3c(c2)CCN3C(=O)Cc2cccc(C(F)(F)F)c2)c2c(N)ncnc21,-0.197,-0.05,-0.011
CC1=C(C(=O)Nc2cc3cn[nH]c3cc2F)C(c2ccc(C(F)(F)F)cc2)CC(=O)N1 (centres undefined),-0.004,-0.113,-0.055
CCn1cc(-c2ccnc3[nH]c(-c4cccc(CN(C)C)c4)cc23)c(-c2ccc(NC(=O)N(C)C)cc2)n1,-0.018,-0.031,-0.141
CNC(=O)c1ccc(Nc2ncc(C(F)(F)F)c(NCc3nccnc3N(C)S(C)(=O)=O)n2)cc1 [defactinib],-0.187,0.037,-0.106
CS(=O)(=O)c1ccc(-c2cnc(N)c(C(=O)Nc3ccccc3)n2)cc1,0.097,0.138,0.043
Nc1ccccc1NC(=O)c1ccc(CNC(=O)OCc2cccnc2)cc1 [entinostat],0.004,-0.061,-0.015
FC(F)(F)c1ccc(/C=C/c2nc(COc3ccc(CCCCn4ccnn4)cc3)co2)cc1 [mubritinib],0.017,-0.124,-0.066
Cn1c2cc(S(C)=O)sc2c2cnn(Cc3cccc(N)c3)c(=O)c21 (centres undefined),0.125,-0.073,-0.108
CN1CCN(CCOc2cc(OC3CCOCC3)c3c(Nc4c(Cl)ccc5c4OCO5)ncnc3c2)CC1 [saracatinib],0.168,0.147,0
CN1CC[C@H](c2c(O)cc(O)c3c(=O)cc(-c4ccccc4Cl)oc23)[C@H](O)C1 [alvocidib],0.008,-0.009,0.025
C=CC(=O)N1CCC[C@@H](n2nc(-c3ccc(Oc4ccccc4)cc3)c3c(N)ncnc32)C1 [ibrutinib],0.026,0.074,0.051
CON(C)C(=O)N1N=C(c2cc(F)ccc2F)S[C@@]1(CCCN)c1ccccc1 [filanesib],0.041,-0.01,-0.108
c1cn2cc(-c3ccc4cn[nH]c4c3)nc(Nc3ccc(N4CCOCC4)cc3)c2n1 [entospletinib],0.116,0.224,0.132

SMILES,log2 fold change [1],log2 fold change [2],log2 fold change [3]
Fc1ccc(Cl)cc1-c1nc(Nc2ccncc2)c2nccnc2n1,0.079,-0.027,0.019
CCCCN(Cc1ccc(C(=O)NO)cc1)C(=O)Nc1ccccc1 [Nexturastat A],0.109,0.068,-0.021
Cc1ccc2c(=O)c3ccccc3n(CCCN)c2c1C,-0.003,-0.044,-0.017
CC(C)c1cnn2c(NCc3ccccc3)cc(NCCCCCCN)nc12,-0.099,-0.145,-0.043
CN1CCc2c(c3ccccc3n2Cc2ccc(C(=O)NO)cc2)C1 [Tubastatin A],0.016,-0.05,0.003
COc1cc2ncnc(Nc3ccc(F)c(Cl)c3)c2cc1OCCCN1CCOCC1 [gefitinib],-0.027,-0.049,-0.097
NC(=O)c1ccc2nc(-c3ccc(Oc4ccc(Cl)cc4)cc3)[nH]c2c1,-0.068,0.02,0.005
CC(=O)c1cnc2ccc(-c3cc(Cl)c(O)c(Cl)c3)nc2c1N[C@H]1CC[C@H](CN(C)C)CC1,0.077,0.319,0.366
CS(=O)(=O)N1CCN(Cc2cc3nc(-c4cccc5[nH]ncc45)nc(N4CCOCC4)c3s2)CC1 [pictilisib],0.039,0.16,0.087
NC1(c2ccc(-c3nc4ccn5c(=O)[nH]nc5c4cc3-c3ccccc3)cc2)CCC1,-0.174,0.048,-0.027
O=C(O)c1ccc2c(c1)nc(Nc1cccc(Cl)c1)c1ccncc12 [silmitasertib],0.071,-0.072,0.153
O=C(CCCCCCC(=O)Nc1ccccc1)NO [vorinostat],-0.009,-0.007,0.074
CCN(CCCOc1ccc2c(Nc3cc(CC(=O)Nc4cccc(F)c4)[nH]n3)ncnc2c1)CCOP(=O)(O)O [barasertib],0.068,-0.004,-0.034
CCCS(=O)(=O)Nc1ccc(F)c(C(=O)c2c[nH]c3ncc(-c4ccc(Cl)cc4)cc23)c1F [vemurafenib],-0.012,-0.016,0.147
Cc1nc(Nc2n[nH]c3c2CN(C(=O)N[C@H](CN(C)C)c2ccccc2)C3(C)C)c2sccc2n1,-0.109,0.104,0.158
C[C@H](Nc1ncnc2nc[nH]c12)c1cc2cccc(Cl)c2c(=O)n1-c1ccccc1 [duvelisib],-0.1,0.007,0.186
CC(C)(O)CC(=O)NCCn1ccc2ncnc(Nc3ccc(Oc4cccc(C(F)(F)F)c4)c(Cl)c3)c21,-0.146,-0.034,0
C[C@@H](N)c1ccc(C(=O)Nc2ccnc3[nH]ccc23)cc1,0.084,0.365,0.412 (active)
NC1(Cc2ccc(Cl)cc2)CCN(c2ncnc3[nH]ccc23)CC1,0.054,0,-0.085
CCCc1cc(C)[nH]c(=O)c1CNC(=O)c1cc(-c2ccnc(N3CCN(C)CC3)c2)cc2c1cnn2C(C)C,-0.02,-0.026,0.08
Cc1cccc(-c2[nH]c(C(C)(C)C)nc2-c2ccc3nccnc3c2)n1,-0.036,0,0.015
Cc1cc(Nc2cc(CN3CCOCC3)c3nc(C)c(Cc4ccc(Cl)cc4F)n3n2)n[nH]1 [gandotinib],-0.026,0.103,0.091
O=C(Nc1cccc(Nc2ncc(Br)c(NCCc3cnc[nH]3)n2)c1)N1CCCC1,0.067,0.255,0.265
CC[C@@H]1C(=O)N(C)c2cnc(Nc3ccc(C(=O)NC4CCN(C)CC4)cc3OC)nc2N1C1CCCC1,-0.106,-0.086,0.078
